Screens deposited in PubChem by National Center for Advancing Translational Sciences (NCATS).
A selection: hits, their analogues and other compounds. The true share with any hit is near 19%.
uPA surface inh – inhibitors of cell surface uPA generation; cell surface uPA generation assay, qHTS; Potency, µM (doses to about 38.3 µM), without a hit: at the top dose activity change, negative = inhibition, most hits filed as inhibitors; 330,000 compounds, 0.31% hits; AID 540303; active means well fitted inhibition curve with a large enough effect; inconclusive means small, poorly fitted or top-dose-only effect; inactive means no such curve, though single readings can be large or run the other way; tested in mouse RAW 264.7 cells; further: potency means the concentration at half of the fitted maximal effect; nearly all actives have a fitted effect of over 55% in size
HT1080 IDH1KD tx – HT-1080 IDH1 knockdown cell toxicity (counter line). Potency, µM (highest dose often 46.1 µM), for inactives: at the highest dose activity, negative = toxicity, actives largely listed as cytotoxic. HT-1080 IDH1 knockdown viability, ATP luminescence, 48 h. 360,000 compounds, 2% hits;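 further: potency means the concentration at half of the fitted maximal effect; 0% = DMSO wells and -100% = cell-free medium wells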
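HT-1080-IDH1KD cells (IDH1 knocked down), 750/well in RPMI with 5% FBS, treated with compound 48 h at 37 degrees C. Viability by CellTiter-Glo luminescence, normalised to DMSO and no-cell wells; concentration-response curves classed.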
IL1B secr inh – blocks inflammasome-driven IL-1 beta release | THP-1 LPS/ATP IL-1B secretion, AlphaLISA, 16 h; hits give low values | activity change, % at 57.5 µM | 360,000 compounds, 4.7% hits | AID 743279; in the data active means activity change below about -50%; inconclusive means mostly about -30% to -49%
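THP-1 cells pretreated 1 hr with compounds (up to 57.5 uM final), then stimulated with LPS (250 ng/mL final) plus ATP (1.25 mM final); secreted IL-1B measured by AlphaLISA after 16 hr, decreased signal indicating inhibition.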
TDP1 cell CPT – DT40-hTDP1 cell growth loss with CPT | 420,000 compounds, 12% hits | chicken DT40 Tdp1-/-;hTDP1 cells + 20 nM CPT, ATP luminescence, 48 h | Potency, µM (series often up to 46.2 µM), inactives show at the highest dose activity change, negative = growth inhibition, usual class: inhibitors; further: potency means the concentration at half of the fitted maximal effect; nearly all actives have a fitted effect of over 55% in size
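Chicken DT40 Tdp1-/- cells stably complemented with human TDP1 were seeded at 400 cells/well in medium containing 20 nM camptothecin, exposed to pin-transferred compounds, and grown at 37 °C for at least 48 hr. Viability was read as ATP luminescence.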
DT40 TDP1 no CPT – qHTS for Inhibitors of human tyrosyl-DNA phosphodiesterase 1 (TDP1): qHTS in cells in absence of CPT | AID 686978, 2013 | 420,000 compounds, 15% hits | Potency, µM (doses to about 46.2 µM), for inactives: at the highest dose activity change, negative = growth inhibition, usual class: inhibitors | DT40 Tdp1-/- hTDP1 cells, no CPT, ATP luminescence, 48 h; further: potency means the concentration at half of the fitted maximal effect; nearly all actives have a fitted effect of over 55% in size
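Cells were dispensed at 400 per well, compounds added by pin tool, plates incubated ≥48 hr at 37 °C, then CellTiter-Glo added for 30 min at room temperature before luminescence reading. Line: DT40 Tdp1-/- complemented with hTDP1; camptothecin omitted.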
HT1080-NT tox – kills 2HG-producing HT-1080-NT fibrosarcoma cells. AID 686970. 360,000 compounds, 1.6% hits. HT-1080-NT fibrosarcoma viability, CellTiter-Glo ATP luminescence, 48 h. Potency, µM (highest dose often 46.1 µM), for inactives: at the highest dose activity, negative = less viability, hits mostly cytotoxic;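 further: NT is the 2HG producing partner of a matched IDH1 knockdown line; potency means the concentration at half of the fitted maximal effect; 0% = DMSO-treated cells and -100% = media-only wells without cells; nearly all actives have a fitted effect of over 55% in size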
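HT-1080-NT fibrosarcoma cells (2HG-overproducing), 750 cells/well in RPMI with 5% FBS, dosed after 2 h and incubated 48 h at 37C. CellTiter-Glo luminescence normalized to DMSO and no-cell wells; concentration-response curves fitted and classed.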
* hit, by the source's call; i = inactive; ? = inconclusive; · = not tested or not shown; ! = not confirmed by another sample; [ ] = remark or other dose. Unless noted, the call rests on the fitted dose curve; in most records, active means well fitted curve in the direction sought with a large enough effect; inconclusive means small, poorly fitted or top-dose-only effect, or another doubt; inactive means no such curve, though single readings can be large; an effect the other way counts as inactive or inconclusive. Unless noted, on the % scale 0 is the no-effect control and ±100 the full control effect.

SMILES | uPA surface inh | HT1080 IDH1KD tx | IL1B secr inh | TDP1 cell CPT | DT40 TDP1 no CPT | HT1080-NT tox
COc1ccc2c3c([nH]c2c1)[C@H]1C[C@H]2[C@H](C[C@@H](O)[C@H](OC)[C@H]2C(=O)O)CN1CC3 | -64% | ? | -82* | ? | ? | ?
C=CC1C(N2CCOCC2)C(C)(C)S1(=O)=O (stereo not given) | 4% | 14% | 0 | 23µM* | ? | 16%
COc1ccc(-c2oc(=O)c3cc(OC)c(OC)cc3c2/C=C/c2ccc([N+](=O)[O-])cc2)cc1 | 5% | -5% | -2 | ? | ? | 0%
Cc1cc(C)cc(OCC(=O)Nc2ccc(F)cc2)c1 | 4% | 14% | -52* | 3% | -29% | 13%
Fc1cccc(NC(=S)NCc2ccc(Cl)cc2)c1 | -4% | 16% | -15 | ? | ? | 7%
CCCOc1cccc(C(=O)N(Cc2sccc2C)C2CCS(=O)(=O)C2)c1 (stereo not given) | · | · | · | ? | 13µM* | ·
CCCCNC(=O)NC1CCCC1 | -8% | 1% | -12 | -7% | -18% | -4%
COc1ccc(S(=O)(=O)NCc2ccccn2)cc1NC(=O)c1ccc(C)cc1 | -16% | 13µM* | 23 | 7.3µM* | 5.2µM* | 5.8µM*
CCOC(=O)c1c(C)[nH]c(C(=O)OCC(=O)NCc2ccco2)c1C | · | -1% | -14 | 18µM* | 23µM* | -4%
CC(C)C(=O)Nc1ccccc1C(=O)OCc1cc(=O)n2nc(C3CC3)sc2n1 | · | · | · | -16% | ? | ·
O=C(Nc1ccccc1F)c1ccc(C(=O)c2ccccc2)cc1 | -3% | 16% | i | ? | -25% | 5%
O=C(CCn1ccc2cc(S(=O)(=O)N3CCCC3)ccc21)NCc1cccc(F)c1 | -5% | 0% | 12 | ? | ? | 0%
CCN(Cc1ccc(OC)c(F)c1)C(C)C(=O)Nc1ccc(S(=O)(=O)N2CCCC2)cc1 (stereo not given) | -13% | -7% | 0 | ? | 21µM* | -11%
COc1cccc(N2CCN(C(=O)c3cnn(-c4ccccc4Cl)c3C3CCN(C(=O)OC(C)(C)C)CC3)CC2)c1 | · | · | · | ? | 21µM* | ·
O=C(NCc1cccs1)C1CCN(c2nc3ccccc3o2)CC1 | -3% | -6% | 15 | ? | -25% | -1%
O=c1[nH][nH]c2c1[C@H](C1CCCC1)O[C@H](CCc1ccccc1)C2 | · | -1% | ? | 21µM* | 18µM* | 13%
COCCCn1c(C(=O)Nc2ccc3c(c2)OCO3)cc2c(=O)n3ccccc3nc21 | 5% | 3% | 20 | 18µM* | 26µM* | 13%
Cc1ccc(CN2CCC(CNC(=O)Nc3c(C)cccc3C)C2)cc1 (stereo not given) | · | · | · | -24% | -9% | ·
CN(C(=O)c1nc(-c2ccccc2)n(-c2ccccc2)n1)C1CCS(=O)(=O)C1 (stereo not given) | 5% | 8% | -8 | -14% | -19% | ?
CCOc1ccc(-c2cc(CCCC(=O)NCCc3ccccc3)no2)cc1 | 1% | 2% | -3 | -3% | -22% | -1%
COc1ccc(C)cc1NC(=O)c1nn(C)cc1Br | 1% | 8% | -8 | -18% | ? | 0%
O=C(OCc1ccc([N+](=O)[O-])cc1)c1cc(=O)c2ccccc2o1 | -1% | 20% | 15 | 30% | -18% | -2%
OC1(c2cccnc2)CCN(Cc2ccc3c(c2)CN(Cc2ccc4nsnc4c2)CCO3)CC1 | · | · | · | -5%[9.04 µM] | ? | ·
CS(=O)(=O)c1ccc(-c2cccc3c2OC(CNC(=O)c2cc(C4CC4)[nH]n2)C3)cc1 (stereo not given) | · | · | · | -9%[9.04 µM] | ? | ·
O=C(NC1CCN(S(=O)(=O)c2ccccc2)CC1)c1ccc(F)cc1 | 4% | 7% | ? | -4% | -11% | 0%
SMILES | uPA surface inh | HT1080 IDH1KD tx | IL1B secr inh | TDP1 cell CPT | DT40 TDP1 no CPT | HT1080-NT tox
O=c1[nH]c2cc3c(cc2cc1C(c1nnnn1C1CCCC1)N1CCSCC1)OCCO3 (stereo not given) | 2% | -13% | -16 | 23µM* | 18µM* | -7%
Cc1oncc1C(=O)N1CCCC(CO)(Cc2ccc(F)cc2F)C1 (stereo not given) | -2% | 26% | -2 | 7% | -21% | 19%
CCOc1ccc(C(=O)NCCCN(CC)CC)cc1 | -3% | 12% | 10 | -4% | 2% | 0%
CCN(CC)c1ccc(NC(=O)C2CC(=O)N(Cc3ccccc3)C2)cc1 (stereo not given) | 3% | -24% | -7 | ? | 12µM* | -1%
Oc1c(Cl)cc(Cl)cc1CNc1nc2ccccc2[nH]1 | -2% | ? | -84* | 1% | -4% | -30%
CS(=O)(=O)c1ccccc1-c1nnc(NC(=O)Cc2ccccc2)o1 | 7% | 1% | -50* | -13% | -1% | -17%
COc1ccc(C)cc1NC(=O)c1ccc([N+](=O)[O-])cc1[N+](=O)[O-] | -22% | -4% | 42 | ? | -30% | -5%
CCCCOc1ccc(C(=O)N(Cc2ccccc2)C2CCS(=O)(=O)C2)cc1 (stereo not given) | -2% | -3% | -13 | ? | ? | 4%
CCc1ccc(CNC(=O)Cn2nc(-c3ccccc3)ccc2=O)cc1 | 1% | -17% | -87* | -17% | -11% | -8%
COc1ccc(-c2nn(C)c3sc(C(=O)Nc4cc(OC)c(OC)c(OC)c4)cc23)cc1OC | · | · | · | 18µM* | 6.5µM* | ·
